# ROMK mod – modulates human ROMK potassium channel activity; B-score at 10 µM; actives 2% (n = 130,000); P48048; Tet-inducible ROMK, thallium flux fluorescence; actives lie on both sides; AID 1918;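 active = signal ratio slope over the read window, or its plate-corrected B-score, at least 3 SD from the plate mean, either direction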;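 also: B-score of the F/F0 ratio slope over 7 to 12 s after thallium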
# S1P4 ag – human S1P4 receptor agonism | actives 0.35% (n = 220,000) | S1P4-expressing cell line, agonist reporter assay | AID 1509 | O95977 | activation, % at 4.98 µM; in the data active = activation above about 11%;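 also: 0% = DMSO vehicle and 100% = reference agonist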
# KCC2 mod – KCC2 (human) Cl- transport modulation; Q9H2X9; KCC2 cells, thallium flux FluoZin-2 fluorescence; B-score of Tl+ flux slope (higher = more flux/activation; lower = inhibition) at 10 µM; actives 2.2% (n = 190,000); AID 1456;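 active = thallium flux slope and its plate-corrected score both differing from the plate sample mean at a set confidence after two filtering rounds, in either direction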;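 also: slope of fluorescence scaled to starting intensity during 10 to 20 s after thallium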
# RAM network inh – blocks the yeast RAM network; S. cerevisiae dse1pr::URA3 reporter, 5-FOA growth OD615, 2 d; analog-sensitive cbk1-as2 kinase mutant strain; inhibition, % at 50 µM; actives 1.8% (n = 190,000); AID 868;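 active = inhibition above a set limit, 3 SD over mean compound inhibition, cut at about 8.4% in these data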;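 also: 0% = DMSO-only wells with no growth and 100% = 10 µM 1-NA-PP1 full growth; inhibition rescues growth on 5-FOA so higher OD means more RAM inhibition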
# S1P4 antagonist – antagonists of human S1P4 receptor; O95977; S1P4-expressing cells, antagonist mode, reporter read-out; inhibition, % at 4.98 µM; actives 0.26% (n = 220,000); in the data active = inhibition above about 29%;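 also: 0% = wells stimulated with agonist and 100% = vehicle wells without agonist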
# S1P3 antagonist – antagonists of human S1P3 receptor. Q99500. CHO S1P3 NFAT-BLA reporter, FRET fluorescence, antagonist mode. inhibition, % at 4.98 µM. actives 0.27% (n = 170,000). AID 485;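 active = inhibition above the plate cutoff, the mean inhibition of test wells on that plate plus 3 SD, cut at about 28% in these data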;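 also: cells challenged with S1P at its EC80 of 0.8 µM; blue over green emission ratio from cleaved BLA substrate after 4 h stimulation; 0% = S1P-stimulated wells and 100% = unstimulated DMSO-only wells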
# Target sequence (Q99500 whole entry, looked up): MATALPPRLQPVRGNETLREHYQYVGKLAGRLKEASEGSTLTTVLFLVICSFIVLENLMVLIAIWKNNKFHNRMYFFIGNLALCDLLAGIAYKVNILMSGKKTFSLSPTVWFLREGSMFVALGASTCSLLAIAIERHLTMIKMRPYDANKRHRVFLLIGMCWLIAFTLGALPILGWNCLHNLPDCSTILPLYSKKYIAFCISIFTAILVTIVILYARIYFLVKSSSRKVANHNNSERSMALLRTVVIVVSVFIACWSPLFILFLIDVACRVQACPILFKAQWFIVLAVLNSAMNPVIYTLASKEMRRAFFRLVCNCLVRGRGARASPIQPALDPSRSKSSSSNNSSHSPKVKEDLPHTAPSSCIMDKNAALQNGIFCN
# ROMK retest – human ROMK channel modulation, retest confirmation | shares compounds with ROMK mod | ROMK thallium flux, fluorescence ratio; active compounds read low | normalized thallium flux (F/F0 slope) at 10 µM | actives 54% (n = 3,000) | AID 1917;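 active = Flux at 10 µM at least 3 SD below or above vehicle control mean in one or both replicates; inconclusive = no clear call, values can overlap the other calls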
# * = called active by the depositor; i = inactive; ? = inconclusive; · = no result given. Sampled rows, rich in hits. Any-hit rate of the full collection: about 5.1%.
SMILES,ROMK mod,S1P4 ag,KCC2 mod,RAM network inh,S1P4 antagonist,S1P3 antagonist,ROMK retest
N=c1n(CCO)c2ccccc2n1CCOc1ccc(Cl)cc1Cl,·,-5,·,1,6,36,0.049*
N#CC1(c2ccc(NC(=O)c3ccccc3)cc2)CCCC1,2.3*,0,0.97,4,8,·,0.094
C1CN(c2nc3nonc3nc2N2C[C@H]3CC[C@H]2C3)CCS1,1.4*,0,1.4,0,5,-7,0.075
Cc1cccc(-c2nc(CSCC(=O)N3CCN(c4ccccn4)CC3)c(C)o2)c1,-4.3*,-1,·,0,-1,-4,0.053*
Cc1c(C2Nc3ccccc3NC3=C2C(=O)CC(C)(C)C3)cnn1C (stereo not given),-1.6,1,0.41,0,-14,·,·
Cc1cc(Br)cc2cn[nH]c12,1.2,1,·,-1,-18,0,·
Cc1ccc(N(CC(=O)NCCSCc2ccco2)S(=O)(=O)c2ccc(F)cc2)cc1,0.82,1,-1.8,4,11,-19,·
Cc1nn(-c2cc(N(S(C)(=O)=O)S(C)(=O)=O)c(Cl)cc2Cl)c(=O)n1C,0.69,1,-0.87,2,-12,2,·
CCn1c(/C=C/c2c(C)[nH]c3ccccc23)nc2ccccc2c1=O,·,-1,-1.4,7,-5,-3,0.047*
O=C(c1ccc(Br)cc1)c1cc([N+](=O)[O-])ccc1N1CCOCC1,4.5*,-1,-0.35,1,4,5,0.096
Cc1ccc(S(=O)(=O)NCCC(=O)N2CCN(Cc3ccccc3)CC2)cc1,·,-1,-0.73,1,-30,-8,·
c1ccc2c(c1)OCC(c1nnc3sc(-c4ccc5c(c4)OCO5)nn13)O2 (stereo not given),·,-3,·,1,-16,0,·
Cc1nc(NC(=O)CSc2nnc(-c3ccc4c(c3)OCO4)o2)c(Cl)cc1Cl,-0.17,0,-0.097,1,-6,-1,·
NC(=O)c1ccc(NC(=O)COC(=O)C2(c3ccccc3F)CCCC2)cc1,-13*,0,-0.44,2,-12,-22,0.079
NC1=NC2=C(CCCC2)C2(CCCCC2)S1,-3.1*,1,-0.45,1,5,5,0.064*
COc1cc(OC)cc(C(=O)N[C@@H](CCSC)c2nc3ccccc3[nH]2)c1,-0.59,0,0.077,2,-7,15,·
CCOC(=O)c1cncc(O)c1,·,0,0.15,·,-9,-8,·
O=P(c1ccccc1)(c1ccccc1)C(O)c1ccco1 (stereo not given),2.2*,-4,1.2,0,-10,·,0.084
Cc1ccc(-c2nn(-c3ccccc3)cc2C2SCC(=O)N2Cc2ccccc2)o1 (stereo not given),·,1,-0.41,0,4,4,0.078
O=c1c2ccccc2nc(SCc2ccncc2)n1CC1CCCO1 (stereo not given),0.5,1,-0.7,2,1,6,·
CCC(=O)NC(=S)Nc1ccc(NC(=O)c2cc3ccccc3o2)c(OC)c1,1.8,1,-0.0061,4,-4,-5,·
COCc1cc(=O)[nH]c(Sc2c(-c3ccccc3)c3ccc(Cl)cc3[nH]c2=O)n1,-0.048,1,0.38,3,1,-5,·
COc1cccc(NS(=O)(=O)c2ccc(NC(C)=O)cc2)c1,-2.1*,0,·,0,-6,-3,0.08
COc1ccc(-c2ccnc(-c3ccc(O)cc3)n2)cc1,3.2*,0,0.19,7,-8,20,0.086
Cc1ccc(C)c(C(=O)OCC(=O)Nc2cccc(S(=O)(=O)NC3=NCCCCC3)c2)c1,-1.3,1,-0.41,1,-15,-7,·
SMILES,ROMK mod,S1P4 ag,KCC2 mod,RAM network inh,S1P4 antagonist,S1P3 antagonist,ROMK retest
Cc1cc(NCc2ccccn2)nc2ccccc12,0.23,3,-0.07,1,3,·,·
Cn1c(N2CCOCC2)nc2c1c(=O)n(Cc1ccc(Cl)c(Cl)c1)c(=O)n2C,-3.7*,1,-0.075,2,-18,·,0.068*
Cc1ccc2c(c1)N(CC(=O)OCC(=O)NCc1ccccc1)C(=O)CO2,-0.35,3,-0.25,1,-13,-4,·
CC(=O)N1CCN(c2ccccc2NC(=O)COc2ccccc2C)CC1,0.19,1,-1.4,2,7,4,·
Cc1nc(C)c(Oc2cccc(C(F)(F)F)c2)c(=O)[nH]1,·,1,0.9,·,-14,-1,·
S=C(NCCc1ccccc1)N1CCN(C2CCCCC2)CC1,-2.7*,1,-0.039,1,-21,3,0.063*
CN(CCn1ccnc1)Cc1cn(-c2ccccc2)nc1-c1ccc2c(c1)OCO2,-4.6*,-2,0.44,0,-7,9,0.052*
FC(F)(F)c1cccc(Cc2noc(CN3CCC(c4ccncc4)CC3)n2)c1,-2.2,-2,-0.52,1,-5,6,·
CCOC(=O)C1(Cc2ccc(Cl)cc2)CCN(C(=O)c2cscn2)CC1,-1.3,2,-0.05,2,-3,5,·
CC(C)(C)C1=CC=C(C(C)(C)C)C(=O)C1=O,·,0,·,·,3,-8,·
CC(C)CCNC(=O)C(c1ccc(O)cc1)N(Cc1cccs1)C(=O)C1COc2ccccc2O1 (stereo not given),-2.8*,1,-0.99,7,-10,10,0.061*
CN1C(=O)C(CC(=O)Nc2ccc(F)cc2)N(NC(=O)c2cccc(F)c2)C1=S (stereo not given),·,0,-0.27,·,-10,6,·
Cc1cc(/C=N/NC(=O)C(=O)NCc2ccccn2)c(C)n1-c1ccccc1,2.7*,0,-1.4,0,-7,0,0.089
CC(C)(C)C(=O)NNC(=O)c1cc(C(C)(C)C)nn1Cc1ccccc1,-0.35,1,0.53,·,-15,-2,·
Cn1c(SCC(O)c2ccccc2)nnc1-c1ccc2ccccc2c1 (stereo not given),·,-1,-1.3,·,13,-12,·
CCC(=O)NC(=S)Nc1ccc(NC(=O)c2ccc(Br)o2)cc1,-0.22,-2,0.52,3,-4,0,·
N#C/C(=C\c1ccc(N2CCOCC2)o1)C(=O)NC1CCCCC1,·,0,-4.4,·,5,10,0.035*
CC[C@H](C)[C@@H](NC(=O)O[C@@H]1C(=O)c2cc(Br)ccc2O[C@H]1c1ccc2c(c1)OCO2)C(=O)OC,-0.86,1,1.3,2,15,-9,·
N#Cc1cc2cc3ccccc3nc2n2c(=O)c3ccccc3nc12,·,-1,i,6,-1,-2,0.056*
COc1ccc(-n2c(O)c(/C=N/NS(=O)(=O)c3ccc(C)c([N+](=O)[O-])c3)c3ccccc3c2=O)cc1OC,-3.3*,1,-1.2,6,9,4,?
Cc1c(CN2CCC(CO)(CCOc3ccccc3)CC2)c(=O)n(-c2ccccc2)n1C,0.0067,-1,0.071,1,13,-10,·
CCCc1ccc(O)c(N=Cc2cc(Br)cc(OCC)c2O)c1,-2.2,2,-0.79,0,-10,-8,0.078
CSc1nc(-c2cccs2)c(C#N)c(=O)[nH]1,·,-3,-1.3,·,8,-11,·
C=CCSc1nnc(CNC(=O)c2ccc(Cl)cc2)n1CC,1.4,0,0.0081,0,0,-10,·

# Source: PubChem BioAssay (several laboratories)
